Among the data in PubChem BioAssay (EPA / NIEHS) are outcome and AC50 values, retold here.

Inconclusive results are not listed. Some structures have more than one record in an assay (separate samples or runs), and their calls can disagree. Active and inactive are the calls of the source. How the source made its calls: active means hit-call score of the fitted dose curve at least 0.9, where 1 is the maximum; inconclusive means response in the unintended direction; inactive means score below 0.9.

One may read the AC50 as the midpoint of the concentration-response curve, whichever way the signal moves.

In the assay the target is zebrafish Thyroid Hormone Receptor beta (TRb), thrb (gene 30607) (UniProt Q9PVE4). The assay is described as follows: ATG_zfTRb_XSP2: Attagene TRANS-FACTORIAL Multi-Species (XSP1) HepG2 Assay for zebrafish Thyroid Hormone Receptor beta (TRb) (AID 2283836).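 On AC50: potency for induction of reporter signal above DMSO so agonist direction.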 The procedure: ATG_XSP2_multi-species_TRANS is a cell-based, multiplexed assay created by modifying the existing Attagene TRANS-FACTORIAL system to include a panel of nuclear receptors from some or all the following species: human (Homo sapiens), mouse (Mus musculus), frog (Xenopus laevis), zebrafish (Danio rerio), chicken (Gallus gallus), and turtle (Chrysemys picta). The ECOTOX-FACTORIAL format uses HepG2, a human liver cell line, with measurements taken at 24 hours after chemical dosing in a 24-well plate. Xsp2 included 3 nM 6-alpha-fluorotestosterone and 1.5 nM norgestrel to stimulate the androgen receptor.ATG_zfTRb_XSP2 is one of 29 assay components measured or calculated from the ATG_XSP2_multi-species_TRANS assay. It is designed to make measurements of mRNA induction, a form of inducible reporter, as detected with fluorescence intensity signals by Reverse transcription polymerase chain reaction (RT-PCR) and Capillary electrophoresis technology.The assay endpoint ATG_zfTRb_XSP2 was analyzed in the positive analysis fitting direction relative to DMSO as the negative control and baseline of activity. Using a type of inducible reporter, measures of mRNA for gain-of-signal activity can be used to understand the reporter gene at the transcription factor-level as they relate to the gene TR. Furthermore, this assay endpoint can be referred to as a primary readout, because this assay has produced multiple assay endpoints where this one serves a reporter gene function. To generalize the intended target to other relatable targets, this assay endpoint is annotated to the nuclear receptor intended target family, where the subfamily is non-steroidal.
zebrafish Thyroid Hormone Receptor beta (TRb), thrb (gene 30607), sequence (Q9PVE4 whole entry, looked up): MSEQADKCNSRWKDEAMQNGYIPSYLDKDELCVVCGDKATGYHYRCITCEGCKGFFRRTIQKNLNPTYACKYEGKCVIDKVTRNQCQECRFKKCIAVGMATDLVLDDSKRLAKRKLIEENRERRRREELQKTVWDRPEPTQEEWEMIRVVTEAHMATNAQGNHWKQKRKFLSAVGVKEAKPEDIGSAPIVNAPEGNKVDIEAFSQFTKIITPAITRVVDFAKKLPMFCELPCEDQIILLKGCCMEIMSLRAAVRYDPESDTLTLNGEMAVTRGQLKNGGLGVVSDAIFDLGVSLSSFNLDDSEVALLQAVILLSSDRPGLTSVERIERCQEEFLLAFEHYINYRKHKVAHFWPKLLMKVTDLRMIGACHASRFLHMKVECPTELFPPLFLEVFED
Human liver HepG2 cells are transiently transfected with multiple reporter transcription units (MRTUs) in 6-well plates using FuGene 6 reagent (Roche; 3 ml FuGene/1 mg DNA). The MRTU constructs are regulated by a cis-regulating element (promoter). […] A major difference between the CIS and TRANS system is that in CIS activities of endogenous TFs are measured, whereas the TRANS assay evaluates changes in activities of exogenous, chimeric NR-Gal4 proteins. […] At the end of 24 hour incubation, total RNA was isolated using TriZol reagent (Invitrogen). The isolated RNA is then reverse-transcribed using oligo(dT) primer and Mo-MLV reverse transcriptase (Invitrogen) with DNAse I (Ambion) treatment for 30 min. The one-tenth of the produced cDNA was amplified by PCR using Taq DNA polymerase (Invitrogen) and two reporter sequence-specific primers. The PCR products were fluorescently labeled by primer extension with 6-arboxyfluorescein (6-FAM) 5'-labeled reporter sequence-specific primer (2 min at 95 C, 20 s at 68 C and 10 min at 72 C) and these products were digested with 5U of HpaI (New England Biolabs) for 2h at 37 C. The fragments were purified using Qiaquick PCR columns (Qiagen), analyzed on an ABI 3130xL genetic analyzer (Applied Biosystems) with peak positions identified by using a set of X-rhodamine (ROX)-labeled MapMarker1000 molecular weight standards (BioVentures). The raw capillary electrophoresis data was processed using Attagraph software (Attagene).
As for `CC(C)(C)c1cc(O)ccc1O`, the compound was called inactive.
On the same count and under the same terms, to `C[C@]12CCC(=O)C[C@@H]1CC[C@@H]1[C@@H]2CC[C@]2(C)[C@@H](O)CC[C@@H]12` belongs “inactive”; to `CC1(C)CCC(Cc2ccc(Cl)cc2)C1(O)Cn1cncn1` (stereo not given), “inactive”.
The same measure, in the same setting: to `COP(=O)(OC)O/C(=C\Cl)c1cc(Cl)c(Cl)cc1Cl` belongs “inactive”.
Same read-out and setting: to `CC(=O)C=C(C)C` belongs “inactive”; to `CC12CC1(C)C(=O)N(c1cc(Cl)cc(Cl)c1)C2=O` (stereo not given), “inactive”.
On to `Oc1c(I)cc(I)cc1I`, for which the AC50 was 26.3 µM (active) and the call was inactive.
As to `CC(C)C1CCC(Cc2ccc(Cl)cc2)C1(O)Cn1cncn1` (stereo not given), the compound was classed as inactive.
The same measure, in the same setting: the value for `Clc1ccc(C2(Cn3cncn3)CC(Br)CO2)c(Cl)c1` (stereo not given) was “inactive”.
For `O=C1C2(Cl)C3(Cl)C4(Cl)C(Cl)(Cl)C5(Cl)C3(Cl)C1(Cl)C5(Cl)C24Cl` (stereo not given), the call was inactive.
On the same count and under the same terms, to `C[C@]12CC[C@H](O)CC1=CC[C@@H]1[C@@H]2CC[C@]2(C)C(=O)CC[C@@H]12` belongs “inactive”.
Same read-out and setting: to `Oc1ccc(-c2ccccc2)cc1` belongs “inactive”.
On the same count and under the same terms, to `CC(C)(C)CC(C)(C)c1ccc(O)cc1` belongs “inactive”.
For `O=S(=O)(c1ccc(Cl)cc1)c1ccc(Cl)cc1`, the outcome was inactive.
